Screening results (PubChem)
Sm TGR block – qHTS Assay for the Inhibitors of Schistosoma Mansoni Peroxiredoxins; Schistosoma mansoni thioredoxin glutathione reductase (TGR), Q962Y6; purified TGR, DTNB reduction, TNB absorbance 405 nm; Potency, µM (series often up to 114 µM), for inactives: at the top dose activity change, negative = inhibition, usual class: inhibitors; 360,000 tested, 3% active; AID 485364, 2010; also: % is scaled to controls: 0 for no effect and ±100 for the full control effect; nearly all actives have a fitted effect of over 60% in size
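Kinetic colorimetric format: TGR-catalysed, NADPH-driven DTNB reduction monitored via TNB absorbance. Enzyme dispensed at 20 nM; compound exposure 15 min at room temperature before reaction start.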
Pf growth 96h – Primary qHTS for delayed death inhibitors of the malarial parasite plastid, 96 hour incubation; AID 504834, 2011; 320,000 tested, 6.9% active; P. falciparum luciferase reporter growth, 96 h; Potency, µM (doses to about 28.7 µM), inactives show top-dose activity change, negative = inhibition, hits mostly inhibitors; also: % is scaled to controls: 0 for no effect and ±100 for the full control effect
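Luminescence readout: decreased luciferase signal marks inhibited growth of reporter-expressing P. falciparum in infected red cells (2% hematocrit, 0.05% parasitemia final), exposed to compound two generations (96 h, 37 C, 5% CO2).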
Pf growth 48h – Primary qHTS for delayed death inhibitors of the malarial parasite plastid, 48 hour incubation; P. falciparum luciferase growth in erythrocytes, 48 h; Potency, µM (highest dose often 28.7 µM), without a hit: at the highest dose activity change, negative = inhibition, usual class: inhibitors; 310,000 tested, 5.9% active; also: % is scaled to controls: 0 for no effect and ±100 for the full control effect
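Compounds are pin-transferred into medium, infected erythrocytes (2% hematocrit, 0.1% parasitemia final) are added, and plates sit one parasite generation at 37 C in 5% CO2. Detection reagent is then added and luminescence measured.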
AMA1-RON2 inh – qHTS for Inhibitors of AMA1-RON; Towards Development of Antimalarial Drug Lead: Primary Screen | AlphaScreen AMA1-biotinylated RON2 peptide binding | 360,000 tested, 0.2% active | AID 720542, 2013 | Potency, µM (highest dose often 58.2 µM), without a hit: top-dose activity change, negative = inhibition, most hits filed as inhibitors;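 also: 0% = vehicle wells and -100% = peptide control; nearly all actives have a fitted effect of over 45% in size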
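AMA1 (3D7) with his tag at 25 nM final met compounds first, then biotinylated RON2 peptide at 25 nM; detection used donor plus acceptor beads, 10 µg/mL apiece, read by AlphaScreen after 30 min at room temperature.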
NS1 function inh – qHTS Assay for Inhibitors of Influenza NS1 Protein Function; Potency, µM (highest dose often 46.1 µM), without a hit: top-dose activity, positive = more growth; AID 2326, 2010; 270,000 tested, 0.4% active; calls by dose curve; also: actives are rising curves; nearly all actives have a fitted effect of over 50% in size
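A cell-based growth assay was used: compounds that relieve NS1-induced slow growth of budding yeast raise OD600. Assay medium was yeast nitrogen base with ammonium sulphate and -URA supplement, pH 6.0, with 2% galactose.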
The depositor's hits bear a star; ? = inconclusive; . = not tested or not shown. This is a sample that favours compounds with a hit; in the whole collection about 11% have one here. Unless noted, calls follow the shape of the dose curve; as a rule, active = well fitted curve in the direction sought with a large enough effect; inconclusive = small, poorly fitted or top-dose-only effect, or another doubt; inactive = no such curve, though single readings can be large; an effect the other way counts as inactive or inconclusive. Potency is read from the fitted curve at half-maximal effect.

SMILES | Sm TGR block | Pf growth 96h | Pf growth 48h | AMA1-RON2 inh | NS1 function inh
Cn1c(-c2ccccc2)cnc1NCc1ccc(-c2ccccc2)cc1 | 13% | ? | 26% | ? | -51%
CCc1ccc(-c2cc(C(=O)N/N=C/c3ccccn3)[nH]n2)cc1 | -3% | -17% | ? | 68% | .
Cc1cc(C(F)(F)F)nn1CC(=O)NCc1ccco1 | ? | 1.5µM* | 17% | -5% | 7%
COc1ccc(N/C=C2/CCCCC2=O)cc1 | 40µM* | ? | 47% | -2% | ?
CC1(C(=O)NS(=O)(=O)c2ccc(F)cc2F)CCN1C(=O)CC1CCCC1 (stereo not given) | . | . | . | 0% | .
CN1CCN(c2ccc(Cl)cc2NC(=O)C2COc3ccccc3O2)CC1 (stereo not given) | 0% | 2.3µM* | 8.3µM* | -8% | -41%
Cc1cc(Cl)ccc1OCC(=O)NNC(=O)c1ccc(=O)[nH]c1 | . | . | . | 81% | .
CCOC(=O)c1sc(S(C)=O)c2c1CCc1conc1-2 (stereo not given) | 1µM* | ? | ? | -2% | -2%
COc1ccc(CCNC(=O)c2ccc3c(c2)ncn3-c2ccc(C)cc2C)cc1OC | -4% | . | . | . | .
O=C(Nc1nnc(C2=COCCO2)o1)c1cccc(F)c1 | -2% | 15µM* | ? | 66% | -36%
COCCn1c(=O)[nH]c2cc(C(=O)N3CCN(c4cccc(C(F)(F)F)c4)CC3)ccc2c1=O | 2% | 12µM* | ? | -8% | 2%
O=C(NCCCN1CCN(c2ccccc2F)CC1)c1ccc2nc(N3CCCCC3)sc2c1 | -1% | . | . | . | .
CCOc1ccc(S(=O)(=O)NCC(c2cccs2)S(=O)(=O)c2ccc(C)cc2)cc1 (stereo not given) | 0.32µM* | . | . | . | .
CCOc1ccccc1NC(=O)CSc1c(C)cnc2c1c(=O)n(C)c(=O)n2C | -3% | . | . | . | .
COC(=O)c1ccc(C23CC4(C2)[C@H](CN(Cc2ccc(C(F)(F)F)cc2)[C@@H]4c2ccccc2)C3c2ccc(Cl)nc2)cc1 (stereo not given in full) | ? | 12µM* | 5.2µM* | 10% | 6%
Cc1ccc(C)c(S(=O)(=O)N2CCCOC2CNC(=O)C(=O)NCCN2CCOCC2)c1 (stereo not given) | 1% | -15% | -7% | 9% | 11%
COc1ccc(NC(=O)CSc2ncc(-c3ccc(Cl)cc3)[nH]2)cc1OC | 1% | . | . | . | .
Cc1nc(C#N)c(N/N=C/c2cccc(Cl)c2)o1 | -3% | 36% | 108% | 97% | -39%
C/C(=N\NC(=O)c1ccccn1)c1ccc(Cl)cc1 | -4% | 9% | -7% | 55% | -31%
CN1CCOc2cc(S(=O)(=O)NCc3ccc(S(N)(=O)=O)cc3)ccc21 | -1% | 3% | 1% | 1% | 10%
CCOC(=O)C1CCN(C(=O)COC(=O)c2oc3ccccc3c2C)CC1 | 0% | -7% | 0% | 8% | .
COc1ccccc1/C=N/n1c(N)c(S(=O)(=O)c2cccs2)c2nc3ccccc3nc21 | 1% | . | 6.6µM* | 3% | 9%
O=C(COc1ccc(F)cc1)N/N=C/c1cccc2cccnc12 | . | . | . | 14% | .
CC(O)CCC(=O)NNC1CC(=O)N(c2ccccc2)C1=O (stereo not given) | -6% | 38% | 8% | 36% | 3%
COc1ccc(-n2c(Cc3cccn3C)nnc2SCC(=O)Nc2cccc(F)c2)cc1 | ? | ? | 8.3µM* | 13% | -17%
SMILES | Sm TGR block | Pf growth 96h | Pf growth 48h | AMA1-RON2 inh | NS1 function inh
Cc1c(NC(=O)CCC(=O)N2CCCCC2)c(=O)n(-c2ccccc2)n1C | 0% | 0.83µM* | 1% | 0% | 12%
CC(/C=C/c1ccc(C)o1)=C\C(=O)O | 7.9µM* | 132% | -8% | 17% | 3%
COc1ccc(-c2cn(CCc3c[nH]c4ccccc34)nn2)cc1 | -6% | 9.3µM* | 12% | 26% | 3%
COc1ccccc1NC(=O)Cc1csc(NC(=S)Nc2ccc(C)cc2)n1 | -30% | 10µM* | ? | 56% | ?
C=Cn1ccnc1P(=S)(c1ccc2c(c1)c1ccccc1n2CC)c1nccn1C=C | 4% | 1% | 2.9µM* | -19% | -27%
CC(C)c1nnc(NC(=O)c2nc(S(=O)(=O)Cc3ccccc3)ncc2Cl)s1 | 40µM* | 29% | -11% | 63% | 13%
CCOC(=O)c1sc(/S(C)=N\S(=O)(=O)c2cccc(Cl)c2)c2c1CCC=C2 (stereo not given) | 2.8µM* | ? | ? | 2% | -1%
CCOC(=O)C1=CN(Cc2cccc(F)c2)S(=O)(=O)N(CC)C1CCc1ccccc1 (stereo not given) | . | . | . | 26% | .
O=C(Nc1ccc(F)cc1)N(CCCN1CCOCC1)Cc1cc2cc3c(cc2[nH]c1=O)OCCO3 | 0% | -12% | 10µM* | 1% | -2%
COc1ccc(C(=O)N2CC(=O)Nc3ccc(C)cc3C2c2ccccc2)cc1OC (stereo not given) | 4% | . | . | . | .
Cc1cc(/C=C2\SC(=Nc3ccc(F)cc3)NC2=O)c(C)n1-c1ccc(S(N)(=O)=O)cc1 | -19% | . | 13µM* | -2% | ?
COc1ccc(C(NC(=O)CN2C(=O)NC3(CCc4ccccc43)C2=O)c2ccccc2)cc1 (stereo not given) | -8% | ? | 12µM* | 0% | .
O=C1c2cccc(Sc3ccccc3)c2C(=O)c2c(Sc3ccccc3)cccc21 | 9% | ? | 13µM* | ? | 5%
O=C(Cc1ccc(Cl)cc1)c1c[nH]c(C(=O)NCCCN2CCOCC2)c1 | -3% | -7% | ? | -14% | .
COc1ccc(/C=N/OCC(=O)NC(c2ccccc2)c2ccccc2)c(OC)c1 | 0% | ? | ? | 6% | -29%
Cc1cccc(CN2C(=O)c3ccccc3Sc3ccc(C(=O)NCc4cccs4)cc32)c1 | 10% | . | . | . | .
Cn1c2ccccc2c(=O)c2c(=O)n(-c3ccccc3)c(C3CCCCC3)nc21 | 0% | 9.3µM* | 9.3µM* | -7% | 29%
Cc1cc(C)cc(NC(=S)N2CCC(N(C)CC3CCCO3)CC2)c1 (stereo not given) | -34% | ? | 14% | -1% | .
CC(Oc1ccccc1Cl)C(=O)Nc1ccc(S(=O)(=O)N2CCCC2)cc1 (stereo not given) | -1% | 24% | 13µM* | -9% | .
CCOc1ncccc1C(=O)Nc1ccc2c(c1)OCCCO2 | -2% | -7% | -24% | -17% | .
COc1ccc(S(=O)(=O)NCCSCc2ccco2)cc1C | . | . | . | -2% | .
CCOc1ccccc1NC(=O)Cn1nnc2sc(-c3ccccc3)cc2c1=O | -10% | . | . | . | .
O=C(/C=C/c1ccccc1Cl)N(Cc1cccs1)C1CCS(=O)(=O)C1 (stereo not given) | -9% | ? | -26% | 0% | -8%
CN(C)c1ccc(CC(=O)N2CCCC(c3cc(C(=O)Nc4ccc(C(C)(C)C)cc4)no3)C2)cc1 (stereo not given) | . | . | . | 13µM* | .
CCN(CC)Cc1nc2c(c(=O)[nH]1)C(CC)(CC)Cc1ccccc1-2 | -18% | -140% | 9.3µM* | 57% | 14%
